IL1B secr inh: qHTS for Inhibitors of Inflammasome Signaling: IL-1-beta AlphaLISA Primary Screen; activity change, % at 57.5 µM; THP-1 LPS/ATP IL-1B secretion, AlphaLISA, 16 h; stronger effect = lower value; 360,000 compounds, 4.7% hits; in the data active = activity change below about -50%; inconclusive = mostly about -30% to -49%
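Secreted IL-1B measured by AlphaLISA bead assay after 16 h compound exposure of THP-1 cells; compounds (final up to 57.5 uM) added 1 h before LPS (250 ng/mL) and ATP (1.25 mM) stimulation; lower signal means less secretion.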
TDP1 block: qHTS Assay for Inhibitors of Tyrosyl-DNA Phosphodiesterase (TDP1) | Tyrosyl-DNA phosphodiesterase 1 (Homo sapiens), Q9NUW8 | recombinant TDP1, AlphaScreen DNA substrate cleavage | Potency, µM (doses to about 130 µM), for inactives: at the top dose activity change, negative = inhibition, most hits filed as inhibitors | 350,000 compounds, 0.28% hits; also: potency is read from the fitted curve at half-maximal effect; nearly all actives have a fitted effect of over 40% in size
Target sequence (Q9NUW8 whole entry, looked up): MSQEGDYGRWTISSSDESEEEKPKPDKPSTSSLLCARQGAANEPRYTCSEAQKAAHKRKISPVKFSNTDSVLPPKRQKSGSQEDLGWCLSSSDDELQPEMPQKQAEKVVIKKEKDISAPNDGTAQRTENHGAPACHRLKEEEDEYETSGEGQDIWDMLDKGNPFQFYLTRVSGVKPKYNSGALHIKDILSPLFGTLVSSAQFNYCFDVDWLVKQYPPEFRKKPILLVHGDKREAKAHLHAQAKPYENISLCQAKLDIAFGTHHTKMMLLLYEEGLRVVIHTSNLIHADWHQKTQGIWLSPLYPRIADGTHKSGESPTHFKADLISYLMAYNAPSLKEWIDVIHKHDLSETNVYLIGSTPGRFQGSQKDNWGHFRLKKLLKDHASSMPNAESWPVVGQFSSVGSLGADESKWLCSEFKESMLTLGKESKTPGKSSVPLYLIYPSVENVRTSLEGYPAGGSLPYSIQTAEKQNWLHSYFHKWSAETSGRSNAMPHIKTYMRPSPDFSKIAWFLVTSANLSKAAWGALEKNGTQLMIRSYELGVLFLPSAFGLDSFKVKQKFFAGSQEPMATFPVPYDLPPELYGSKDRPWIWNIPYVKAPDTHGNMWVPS
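Recombinant E. coli-expressed Tdp1 (1 nM) preincubated with compound 15 min at RT, then 5'-biotin/3'-phosphotyrosine-FITC DNA substrate (15 nM) added for 5 min. AlphaScreen beads (10 ug/ml) added, 10 min RT; tyrosine-FITC cleavage read as signal loss.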
TDP1 cell noCPT: qHTS for Inhibitors of human tyrosyl-DNA phosphodiesterase 1 (TDP1): qHTS in cells in absence of CPT; DT40 Tdp1-/- hTDP1 cells, no CPT, ATP luminescence, 48 h; Potency, µM (top dose mostly 46.2 µM), inactives show at the highest dose activity change, negative = growth inhibition, actives largely listed as inhibitors; 420,000 compounds, 15% hits; AID 686978, 2013; also: potency is read from the fitted curve at half-maximal effect; nearly all actives have a fitted effect of over 55% in size
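Growth of hTDP1-complemented DT40 Tdp1-knockout cells is measured by ATP luminescence after at least 48 hr compound exposure at 37 °C, with DMSO substituting for the 20 nM CPT used in the parallel screen.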
Six1-Eya2 blk: qHTS Assay for Inhibitors of the Six1/Eya2 Interaction. AlphaScreen GST-Six1/His-Eya2 binding, biochemical; stronger effect = lower value. activity change, % (test concentration not listed). 360,000 compounds, 0.56% hits; in the data active = activity change below about -65%; inconclusive = mostly about -30% to -63%
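Six1/Eya2 binding was read as AlphaScreen signal after compounds were pinned into GST-Six1 plus His-tagged Eya2 (5X stock 250/500 nM) in pH 8.0 Tris/NaCl/TCEP buffer, beads added, then incubated 1 h, 37 C, dark.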
TDP1 cell CPT: qHTS for Inhibitors of human tyrosyl-DNA phosphodiesterase 1 (TDP1): qHTS in cells in presence of CPT | chicken DT40 Tdp1-/-;hTDP1 cells + 20 nM CPT, ATP luminescence, 48 h | Potency, µM (doses to about 46.2 µM), for the others: top-dose activity change, negative = growth inhibition, most hits filed as inhibitors | 420,000 compounds, 12% hits; also: potency is read from the fitted curve at half-maximal effect; nearly all actives have a fitted effect of over 55% in size
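Chicken DT40 Tdp1-/- cells stably complemented with human TDP1 were seeded at 400 cells/well in medium containing 20 nM camptothecin, exposed to pin-transferred compounds, and grown at 37 °C for at least 48 hr. Viability was read as ATP luminescence.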
CtBP-E1A blk: qHTS Assay for Inhibitors of the CtBP/E1A Interaction; 340,000 compounds, 0.49% hits; activity change, % (no concentration beside the values); AlphaScreen GST-E1A/His-CtBP binding, 1536-well; stronger effect = lower value; CtBP / adenovirus E1A interaction (AlphaScreen); in the data active = activity change below about -65%; inconclusive = mostly about -30% to -63%
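AlphaScreen with 125 nM GST-E1A and 125 nM His-CtBP (5X stocks) in Tris pH 8.0, 300 mM NaCl, BSA, Tween 20, TCEP. Compounds preincubated 2 h at 37 deg C, then glutathione donor/nickel acceptor beads added for 1 h at 37 deg C in dark.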
* marks the source's active call; other numbers are inactive results; [ ] = remark or other dose. An excerpt weighted towards active compounds, which were near 18% of everything screened. Unless noted, calls follow the shape of the dose curve; as a rule, active = well fitted curve in the direction sought with a large enough effect; inconclusive = small, poorly fitted or top-dose-only effect, or another doubt; inactive = no such curve, though single readings can be large; an effect the other way counts as inactive or inconclusive. % is scaled to controls: 0 for no effect and ±100 for the full control effect.

What do the screens show for `CC(C)Oc1nc(-c2ccccc2O)nc2ccccc12`?
IL1B secr inh: 1.1; TDP1 block: 1.1%; TDP1 cell noCPT: -14.5%; Six1-Eya2 blk: 1.9; TDP1 cell CPT: -3.9%; CtBP-E1A blk: 3.8

How did COc1ccc(CCC(=O)NNC(=O)Nc2ccc(C(C)=O)cc2)cc1 do in these assays?
IL1B secr inh: inactive; TDP1 block: 3.3%; TDP1 cell noCPT: 2.8%; Six1-Eya2 blk: -7.3; TDP1 cell CPT: 4.0%; CtBP-E1A blk: 2.1

Results for O=C(CNc1cccc(C(F)(F)F)c1)N/N=C/c1cn(-c2ccccc2)nc1-c1ccccc1 ?
IL1B secr inh: inconclusive; TDP1 block: 5.5%; TDP1 cell noCPT: inconclusive; Six1-Eya2 blk: 2.9; TDP1 cell CPT: 16.4µM*; CtBP-E1A blk: 4.8

How did CCN(CC)S(=O)(=O)c1cccc(NC(=O)CCNC(=O)c2ccccc2Cl)c1 do in these assays?
IL1B secr inh: -12.4; TDP1 cell noCPT: inconclusive; Six1-Eya2 blk: -11.3; TDP1 cell CPT: inconclusive; CtBP-E1A blk: -11.4

How did CCc1ccc(NC(=O)/C(C#N)=C/c2ccncc2)cc1 do in these assays?
IL1B secr inh: -13.7; TDP1 block: 5.3%; TDP1 cell noCPT: inconclusive; Six1-Eya2 blk: 0.0; TDP1 cell CPT: inconclusive; CtBP-E1A blk: -14.7

How did COc1ccc(N2C(=O)c3ccccc3NC2c2ccccc2O)cc1 (stereo not drawn) do in these assays?
IL1B secr inh: -17.7; TDP1 cell noCPT: -1.1%; Six1-Eya2 blk: 1.0; TDP1 cell CPT: -12.0%; CtBP-E1A blk: -17.6

What do the screens show for `O=[N+]([O-])c1cc(-c2ccc(/C=N/c3nc4ccccn4c3-c3ccco3)o2)ccc1Cl`?
IL1B secr inh: inconclusive; TDP1 block: 5.1%; TDP1 cell noCPT: 23.1µM*; Six1-Eya2 blk: -25.3; TDP1 cell CPT: inconclusive; CtBP-E1A blk: -10.2

Results for CCn1nc([N+](=O)[O-])c(C(C#N)c2nc3cc(C(F)(F)F)ccc3s2)c(Cl)c1=O (stereo not drawn) ?
IL1B secr inh: -96.7*; TDP1 block: 12.4%; TDP1 cell noCPT: 23.1µM*; Six1-Eya2 blk: inconclusive; TDP1 cell CPT: 14.6µM*; CtBP-E1A blk: -24.9

Results for Cc1cccc(NC(=O)c2ccc(-c3ccccc3[N+](=O)[O-])o2)c1 ?
IL1B secr inh: -16.1; TDP1 block: 3.7%; TDP1 cell noCPT: inconclusive; Six1-Eya2 blk: inconclusive; TDP1 cell CPT: 0.5%; CtBP-E1A blk: -17.6

What do the screens show for `CC(C)c1ccc(NC(=O)C2Cc3c(-c4cccc(F)c4)ccnc3O2)cc1` (stereo not drawn)?
IL1B secr inh: -67.4*; TDP1 cell noCPT: 9.2µM*; Six1-Eya2 blk: -4.9; TDP1 cell CPT: 16.4µM*; CtBP-E1A blk: -4.7

What do the screens show for `CCCCNC(=O)c1onc(CSc2ccc(C)c(C)c2)c1C(=O)O`?
IL1B secr inh: -4.4; TDP1 block: -5.1%; TDP1 cell noCPT: -0.9%; Six1-Eya2 blk: -2.5; TDP1 cell CPT: -13.0%; CtBP-E1A blk: 4.3

What do the screens show for `Cc1ccc(S(=O)(=O)N2CCOCC2)cc1C(=O)N1CC(C)OC(C)C1` (stereo not drawn)?
IL1B secr inh: -0.1; TDP1 block: -0.3%[0.505 µM]; TDP1 cell noCPT: -14.5%; Six1-Eya2 blk: -8.2; TDP1 cell CPT: -10.2%; CtBP-E1A blk: -2.5

How did COc1ccc(C(=O)CCS(=O)(=O)c2ccc(F)cc2)cc1OC do in these assays?
TDP1 block: 1.4%

What do the screens show for `CN1CCN(C(=O)CCN2C(=O)/C(=C\c3ccc(Cl)cc3)SC2=S)CC1`?
IL1B secr inh: -21.7; TDP1 block: 8.1%; TDP1 cell noCPT: inconclusive; Six1-Eya2 blk: -0.6; TDP1 cell CPT: 18.4µM*; CtBP-E1A blk: 0.8

Results for CCN(CC)c1cccc(O)c1 ?
TDP1 block: 5.9%

Results for Cc1ccc(N)cc1NC(=O)CN1CCOCC1 ?
IL1B secr inh: 13.4; TDP1 block: 4.7%; TDP1 cell noCPT: 3.5%; Six1-Eya2 blk: 3.7; TDP1 cell CPT: 0.2%; CtBP-E1A blk: 1.5

How did CSc1ccc(CN(C)CC(=O)Nc2ccccc2Br)cc1 do in these assays?
IL1B secr inh: 0.5; TDP1 block: -0.6%; TDP1 cell noCPT: inconclusive; Six1-Eya2 blk: 4.0; TDP1 cell CPT: 23.1µM*; CtBP-E1A blk: -4.0

How did O=C(NC1CCCCCC1)C1CCN(C(=O)c2ccc(Br)cc2)CC1 do in these assays?
IL1B secr inh: 8.4; TDP1 block: 0.9%; TDP1 cell noCPT: 14.6µM*; Six1-Eya2 blk: 3.7; TDP1 cell CPT: 20.6µM*; CtBP-E1A blk: 4.0

What do the screens show for `Cc1cc(-c2n[nH]c(=S)n2/N=C/c2cccs2)n[nH]1`?
IL1B secr inh: -26.6; TDP1 block: 0.0%; TDP1 cell noCPT: -2.9%; Six1-Eya2 blk: -4.4; TDP1 cell CPT: -12.3%; CtBP-E1A blk: 2.1

How did CSc1ccccc1-c1cnc2cccnn12 do in these assays?
IL1B secr inh: -54.3*; TDP1 cell noCPT: -27.9%; Six1-Eya2 blk: 5.1; TDP1 cell CPT: -19.4%; CtBP-E1A blk: 3.7

Results for COc1cccc(NC(=O)C2(C)CCN2Cc2ccc(SC)cc2)c1 (stereo not drawn) ?
IL1B secr inh: 16.8; TDP1 cell noCPT: inconclusive; Six1-Eya2 blk: -2.7; TDP1 cell CPT: inconclusive; CtBP-E1A blk: 0.4

What do the screens show for `COc1ccc(C(C)(C)C)cc1NC(=O)c1ccc2ncsc2c1`?
IL1B secr inh: -51.3*; TDP1 block: 9.2%; TDP1 cell noCPT: inconclusive; Six1-Eya2 blk: -3.8; TDP1 cell CPT: inconclusive; CtBP-E1A blk: 1.4

What do the screens show for `COCCNCCCOc1ccc(Cl)cc1Br`?
IL1B secr inh: inconclusive; TDP1 block: -5.9%; TDP1 cell noCPT: 16.4µM*; Six1-Eya2 blk: -8.0; TDP1 cell CPT: inconclusive

Results for CCn1cc(/C=C(\NC(=O)c2ccccc2OC)C(=O)NCCCN2CCOCC2)c2ccccc21 ?
IL1B secr inh: -0.7; TDP1 block: 5.4%; TDP1 cell noCPT: -6.2%; Six1-Eya2 blk: -2.4; TDP1 cell CPT: inconclusive; CtBP-E1A blk: -2.2

What do the screens show for `CC1CCN(c2nc(N(C)c3ccccc3)nc(N)c2[N+](=O)[O-])CC1`?
TDP1 block: 5.5%; TDP1 cell noCPT: inconclusive; Six1-Eya2 blk: -16.3; TDP1 cell CPT: -28.9%; CtBP-E1A blk: -12.7

High-throughput results (PubChem BioAssay)
